Data as given in PubChem BioAssay (NCI).
Compounds without any hit were thinned out: in the full panel of roughly 79,000, 15% have a hit. Rule as the data show it: active = growth inhibition above about 70%; inactive = the rest.

Tests used:
[1] = NCI Yeast Anticancer Drug Screen. Data for the rad50 strain (AID 155);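 also: 0% = growth of vehicle-only cultures of the same strain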; details: S. cerevisiae rad50 strain growth inhibition; at 50.0 µM; stronger effect = higher value
Method in brief: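 A DNA repair-deficient yeast mutant serves as the test organism; compound-induced growth inhibition is calculated against vehicle-treated cells.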

[2] = NCI Yeast Anticancer Drug Screen. Data for the mec2-1 strain (AID 157); details: S. cerevisiae mec2-1 strain, at 50.0 µM, stronger effect = higher value
Method in brief: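 Vehicle-treated cultures served as reference for growth inhibition of compound-exposed mec2-1 yeast.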

[3] = NCI Yeast Anticancer Drug Screen. Data for the sgs1 mgt1 strain (AID 161);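 also: 0% = growth of cultures given vehicle only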; details: S. cerevisiae sgs1 mgt1 strain, at 50.0 µM, stronger effect = higher value
Method in brief: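 Mutant yeast exposed to compound; growth scored against vehicle-only wells.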

[4] = NCI Yeast Anticancer Drug Screen. Data for the cln2 rad14 strain (AID 165);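 also: 0% = growth equal to vehicle treated cultures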; details: S. cerevisiae cln2 rad14 strain, at 50.0 µM, stronger effect = higher value
Method in brief: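 Each compound was tested on cln2 rad14 yeast. Inhibition of growth was calculated against vehicle-exposed controls.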

[5] = NCI Yeast Anticancer Drug Screen. Data for the bub3 strain (AID 167); details: S. cerevisiae bub3 mutant strain, at 50.0 µM, stronger effect = higher value
Method in brief: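 Inhibition values come from growth of compound-treated mutant yeast normalised to vehicle-treated controls.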

[6] = NCI Yeast Anticancer Drug Screen. Data for the mlh1 rad18 strain (AID 175); details: S. cerevisiae mlh1 rad18 strain growth inhibition; at 50.0 µM; stronger effect = higher value
Method in brief: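 Vehicle-treated cultures served as the reference for growth inhibition in a yeast strain carrying DNA damage repair alterations exposed to each compound.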

Measured: growth inhibition

CC(=O)NC(=O)CC(=O)c1ccccc1
inactive: [1] -2.2% | [2] -12.8% | [3] -13.4% | [4] 13.9% | [5] -4.7% | [6] -18.3%

NC(=O)N/N=C/c1ccncc1
inactive: [1] -7.15% | [2] 28.6% | [3] -24.9% | [4] -7.05% | [5] 8.6% | [6] 7.45%

C=CCC(C(=C)C)(C(=O)OCC)C(=O)OCC
inactive: [1] -23.4% | [2] -24.6% | [3] -32.6% | [4] -6.8% | [5] -25.4% | [6] -31.9%

O=C1/C(=C/c2cccc3ccccc23)CCc2ccc([N+](=O)[O-])cc21
inactive: [1] -34.5% | [2] -23.6% | [3] -49.9% | [4] -23.9% | [5] 20.1% | [6] -15.6%

COC1OC(CS(=O)(=O)O)C(O)C(O)C1O (stereo unspecified)
inactive: [1] -44.5% | [2] -2.15% | [3] -1.85% | [4] -13.6% | [5] -31.9% | [6] -4.3%

N#CC1=C(Nc2ccccc2)SC(c2cccs2)NC1=O (stereo unspecified)
inactive: [1] 12.4% | [2] 4.7% | [3] 20.6% | [4] 16.5% | [5] 11.9% | [6] 23.2%

COC1/C=C/OC2(C)Oc3c(C)c(O)c4c(c3C2=O)C(N)=C(Nc2ccccc2)C(=NC(=O)C(C)=CC=CC(C)C(O)C(C)C(O)C(C)C(OC(C)=O)C1C)C4=O (stereo unspecified)
inactive: [1] 15.5% | [2] 45.5% | [3] 41.9% | [4] 46.5% | [5] 16.9% | [6] 39.9%

Cc1cc(S(=O)(=O)Nc2n[nH]c(Nc3ccc4ccccc4c3)n2)c(S)cc1Cl
inactive: [1] 34.2% | [2] 5.85% | [3] 29.2% | [4] 36.5% | [5] 35.9% | [6] 39.9%

Cc1cc[n+](CC(=O)c2ccc(Br)cc2)cc1
inactive: [1] 22.8% | [2] 12.7% | [3] 18.4% | [4] 22.9% | [5] 4.35% | [6] 54.5%

CCCC[Si](C)(C)CCCC
inactive: [1] -6.35% | [2] -5.95% | [3] -24.9% | [4] -11.2% | [5] -2.1% | [6] -5.3%

O=C1c2cscc2C(=O)c2c(OCc3ccccc3)ccc(OCc3ccccc3)c21
inactive: [1] 3.7% | [2] 6.65% | [3] -7.45% | [4] -5.3% | [5] 1.95% | [6] 7.4%

O=C(O)C1CC=CCC1C(=O)Nc1cccc(O)c1 (stereo unspecified)
inactive: [1] -16.9% | [2] -30.8% | [3] -51.7% | [4] 38.5% | [5] -40% | [6] 6.25%

COCCOCc1nc(C#N)c(N)o1
inactive: [1] -6.6% | [2] 2.6% | [3] -36% | [4] 13.8% | [5] -24% | [6] -66.2%

O=C1CCSC(=S)N1c1ccccc1
inactive: [1] 38.2% | [2] 4.8% | [3] 23.8% | [4] -32.2% | [5] -5.4% | [6] 27.1%

CC12CC3(C)CC(C)(C1)CC(C(NC(C)(C)C)C(=O)O)(C2)C3 (stereo unspecified)
inactive: [1] 16.8% | [2] 20.1% | [3] 11.9% | [4] 5.7% | [5] 18.9% | [6] 21.2%

CC(=O)OCC1OC(n2nnc3c(=O)n(C)c(=O)[nH]c32)C(OC(C)=O)C(OC(C)=O)C1OC(C)=O (stereo unspecified)
inactive: [1] 9.45% | [2] 16.1% | [3] 13.8% | [4] 4% | [5] 8.9% | [6] 29.4%

O=C1OCCCC1(Cc1ccccc1)Cc1ccccc1
inactive: [1] 44.6% | [2] -7.7% | [3] 37.4% | [4] -16.1% | [5] 39.6% | [6] 16.5%

O=c1cc(Nc2ccc(Cl)cc2)[nH]c(=O)[nH]1
inactive: [1] -1.45% | [2] -5.45% | [3] -5.55% | [4] -61.9% | [5] 6.2% | [6] -7.65%

Cc1ccccc1N(CCC#N)C1=NN(C(=O)CC(=O)Nc2ccccc2)C(c2ccccc2)C1 (stereo unspecified)
inactive: [1] 3% | [2] 1% | [3] 12.1% | [4] 11.7% | [5] 0.85% | [6] -7.2%

CC(=O)O[C@@H]1C[C@H](C)CC(C)(C)C1
inactive: [1] 3.35% | [2] 5.75% | [3] -10.6% | [4] -3.7% | [5] 0.4% | [6] -3.1%

Cc1ccccc1C1=CCCCCC1
inactive: [1] -5.15% | [2] -17.6% | [3] -2.8% | [4] 0.75% | [5] -7.65% | [6] -9.8%

C/C(CC(=O)Nc1ccc(Cl)c(Cl)c1)=N/NC(=O)C[N+](C)(C)C
inactive: [1] -9.25% | [2] -14.7% | [3] -6.3% | [4] 26.6% | [5] -14.8% | [6] -6.1%

Clc1c2c(nc3ccccc13)CCCC2
inactive: [1] 19.3% | [2] 50.9% | [3] 49.4% | [4] -37% | [5] 7.65% | [6] 8.05%

COc1cc(NC=O)c2c(c1)SCC(=O)N2
inactive: [1] -1.75% | [2] -52.5% | [3] -8.75% | [4] 6.7% | [5] 6.2% | [6] -6.6%

CC(=O)C1C(=O)OC2C3C=CC(C3)C2C1=O (stereo unspecified)
inactive: [1] 14.9% | [2] 21.1% | [3] 0.9% | [4] -4.7% | [5] 20.1% | [6] 42.6%

Cc1onc2c1c(=O)n(C)c(=O)n2C
inactive: [1] -6.25% | [2] -1.95% | [3] -3.55% | [4] -20.1% | [5] -7.45% | [6] -2.25%

C(=C1c2c(ccc3ccccc23)Oc2ccc3ccccc3c21)c1ccccc1
inactive: [1] 14.3% | [2] 10.6% | [3] 12.3% | [4] -30.1% | [5] 1.65% | [6] 14.3%

Cc1ccc(N)c(C(=O)Nc2ccc(Br)cc2)c1
inactive: [1] -19.6% | [2] -18.6% | [3] -10.1% | [4] -8.85% | [5] -17.6% | [6] -16.6%

O=C(c1no[n+]([O-])c1C(=O)c1csc2ccccc12)c1csc2ccccc12
inactive: [1] -9.7% | [2] -2.2% | [3] -31.9% | [4] -39.9% | [5] -10.3% | [6] -0.25%

O=S(=O)(Cc1ccccc1)/C(=C\c1ccccc1)c1ccccc1
inactive: [1] -6.65% | [2] 11.4% | [3] 2.4% | [4] 0.1% | [5] 6.6% | [6] 5.5%

O=C1c2ccccc2-c2ccc(I)cc21
inactive: [1] 5.15% | [2] -1.7% | [3] 2.25% | [4] -17.6% | [5] 8.45% | [6] 26.2%

O=C(O)C1=C(C(=O)O)C2CCCC3C4CCCCC4N(N1)C23 (stereo unspecified)
inactive: [1] 20.1% | [2] -13.9% | [3] -20.4% | [4] 3.9% | [5] 1.15% | [6] 22.9%

N/C(=N\C(=O)OCCOC(=O)/N=C(/N)c1ccccc1)c1ccccc1
inactive: [1] -3.5% | [2] -8.5% | [3] -6.05% | [4] -20.5% | [5] -3.1% | [6] -27.1%

Nc1ccc(OCCc2c(N)nc(N)nc2N)cc1
inactive: [1] -1.2% | [2] 7.15% | [3] 12.4% | [4] -4.05% | [5] 22.7% | [6] 9.7%

CC(C)(C)OC(=O)C(N)Cc1ccccc1 (stereo unspecified)
inactive: [1] -5.8% | [2] -6.6% | [3] 20.9% | [4] 0.35% | [5] 3.35% | [6] -22.6%

C=C1CC(CCCCC2CC(=C)C(=O)O2)OC1=O (stereo unspecified)
inactive: [1] 1.45% | [2] -15.8% | [3] -8.1% | [4] -104% | [5] -12.7% | [6] -24.6%

N#Cc1c2c(c(=O)n3c1[nH]c1ccccc13)CCC2
inactive: [1] -23.9% | [2] 11.4% | [3] -15.6% | [4] -3.25% | [5] -1.6% | [6] -8.2%

CC(C)C1CCC(C)(C(=O)Oc2ccccc2-c2ccccc2)C1 (stereo unspecified)
inactive: [1] 13.1% | [2] 23.4% | [3] 9.75% | [4] -11.6% | [5] 22.2% | [6] 13.6%

COC(=O)C1C(C(=O)OC)C2N(c3ccccc3)C=NN2C1C(=O)c1ccccc1 (stereo unspecified)
inactive: [1] -62.2% | [2] -10.2% | [3] -16% | [4] -3.65% | [5] 5.05% | [6] -4.65%

COc1ccc(/C=N/NC(=O)NNC(=O)c2cc([N+](=O)[O-])cc([N+](=O)[O-])c2)cc1OC
inactive: [1] 33.2% | [2] 13.3% | [3] 36.7% | [4] 15.4% | [5] 3.6% | [6] 32.4%

CC(=O)Nc1ccc(/C=N\NC(=S)Nc2ccc(F)cc2)cc1
inactive: [1] -13.4% | [2] -12.7% | [3] -3.9% | [4] -53.1% | [5] 4.65% | [6] -18.8%
